In PubChem BioAssay (NCATS):
Where “and” joins values, the source holds several entries; their conditions need not be identical. Equal values may be shown once. Inconclusive results are not listed. Entries that show only a call come without a potency. Calls of active or inactive are those of the source. Unless noted, the call rests on the fitted dose curve; in most records, active means well fitted curve in the direction sought with a large enough effect; inconclusive means small, poorly fitted or top-dose-only effect, or another doubt; inactive means no such curve, though single readings can be large; an effect the other way counts as inactive or inconclusive.

Tests used:
[1] = Cell Viability - BJ (AID 421; calls by dose curve;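 further: potency means the concentration at half of the fitted maximal effect; cells exposed to compound for 40 hours at 37 °C before readout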); conditions: BJ fibroblast viability, qHTS
Outline: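 Cytotoxicity in human BJ foreskin fibroblasts is scored as loss of cellular ATP after a 40-hour exposure, measured by luciferase luminescence. Controls are DMSO and 100 uM tamoxifen.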

[2] = Cell Viability - HepG2 (AID 433; calls by dose curve;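 further: potency means the concentration at half of the fitted maximal effect; cells exposed to compound for 40 hours; potency for ATP loss meaning cytotoxicity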); conditions: qHTS
Outline: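 In this qHTS format, a 40 h, 37 °C compound incubation of HepG2 cells in complete medium precedes a 20 min CellTiter-Glo step at room temperature. Tamoxifen and doxorubicin serve as positive controls; Hill-equation fits yield AC50.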

[3] = Cell Viability - Mesenchymal (AID 546); conditions: mesenchymal cells viability, qHTS; activity change, negative = cytotoxicity: at 91.7 µM (top of the series);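 further: cells exposed to compound for 40 hours before reading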
Outline: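 Human renal mesenchymal cells (glomerulus-derived), 1000 cells/well, 5 hr 37 °C pre-incubation; compound 40 hr, 37 °C; CellTiter-Glo, 20 min RT; luminescence; AC50 via Hill equation.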

[4] = Cell Viability - LYMP1-003 - Assay at 40 hr (AID 964); conditions: LYMP1-003 lymphoblastoid viability; series mostly up to 92.2 µM; further: nearly all actives have a fitted effect of over 60% in size
Outline: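 Viability is taken as cellular ATP, read by CellTiter-Glo luminescence after 40 h of compound exposure at 37 C. Cells: human lymphoblastoid line LYMP1-003 at 2500/well; AC50 values derived by Hill-equation fitting of concentration-response data.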

[5] = Cell Viability - LYMP2-004 (AID 966); conditions: LYMP2-004 lymphoblastoid cell viability, qHTS; series mostly up to 92.2 µM; further: nearly all actives have a fitted effect of over 65% in size
Outline: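 AC50 values come from Hill modelling of concentration-dependent loss of intracellular ATP, measured by CellTiter-Glo luminescence. Human LYMP2-004 lymphoblastoid cells (2500/well) were exposed to compound for 24 h at 37 C.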

[6] = Cell Viability - LYMP2-021 (AID 974); conditions: LYMP2-021 lymphoblastoid cells viability; series mostly up to 92.2 µM; further: nearly all actives have a fitted effect of over 55% in size
Outline: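 AC50 values come from Hill-equation fits to CellTiter-Glo luminescence (ATP content), read after 24 hour compound exposure at 37 C of 2500 LYMP2-021 lymphoblastoid cells/well; tetraoctylammonium bromide as positive control.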

[7] = Cell Viability - LYMP2-025 (AID 976); conditions: LYMP2-025 lymphoblastoid cell viability; series mostly up to 92.2 µM
Outline: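 Cytotoxicity read as loss of intracellular ATP (luciferase luminescence) after 24 h compound treatment at 37 C. Uses LYMP2-025 lymphoblastoid cells in 1536-well format; Hill-equation modelling gives AC50; tetraoctylammonium bromide as positive control.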

[8] = Cell Viability - LYMP2-002 (AID 977); conditions: LYMP2-002 lymphoblastoid cell viability, qHTS; series mostly up to 92.2 µM
Outline: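 Human lymphoblastoid cells, 2500/well, complete medium; 5 h 37 C settle; compound 24 h 37 C; CellTiter-Glo, 30 min RT; luminescence. Decrease in ATP = cytotoxicity; AC50 via Hill equation.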

[9] = Cell Viability - LYMP2-008 (AID 980); conditions: LYMP2-008 lymphoblastoid cell viability, qHTS; series mostly up to 92.2 µM; further: nearly all actives have a fitted effect of over 60% in size
Outline: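 Cytotoxicity determined from ATP-dependent luciferase luminescence (CellTiter-Glo) following 24 h compound exposure of human lymphoblastoid LYMP2-008 cells at 37 C. Concentration-response data fitted to the Hill equation to give AC50.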

[10] = Cell Viability - LYMP2-014 (AID 983); conditions: LYMP2-014 lymphoblastoid cells, viability qHTS; series mostly up to 92.2 µM; further: nearly all actives have a fitted effect of over 50% in size
Outline: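 Intracellular ATP loss, read by luciferase luminescence, measures acute cytotoxicity after 24 h compound exposure of lymphoblastoid LYMP2-014 cells (2500/well, 37 C). Concentration-response data fitted to the Hill equation for AC50.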

[11] = Cell Viability - LYMP2-016 (AID 984); conditions: LYMP2-016 lymphoblastoid cell viability, qHTS; series mostly up to 92.2 µM; further: nearly all actives have a fitted effect of over 55% in size
Outline: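 Concentration-dependent ATP depletion measured in LYMP2-016 lymphoblastoid cells, 24 h, 37 C; luciferase-based luminescent detection; Hill-equation AC50.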

[12] = Cell Viability - LYMP2-018 (AID 985); conditions: LYMP2-018 lymphoblastoid cells, viability (qHTS); series mostly up to 92.2 µM; further: nearly all actives have a fitted effect of over 50% in size
Outline: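 Viability read as CellTiter-Glo luminescence (cellular ATP) after 24 hr compound exposure at 37 C of 2500 LYMP2-018 lymphoblastoid cells/well, pre-plated 5 hr. Hill-equation modelling gave AC50.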

[13] = Cell Viability - LYMP2-026 (AID 989); conditions: LYMP2-026 lymphoblastoid cell viability, qHTS; series mostly up to 92.2 µM; further: nearly all actives have a fitted effect of over 50% in size
Outline: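 Cytotoxicity read as ATP-dependent luminescence (CellTiter-Glo, 30 min room temperature) after 24 h compound treatment at 37 C. LYMP2-026 lymphoblastoid line seeded at 2500 cells/well; AC50 derived by standard Hill equation.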

[14] = Cell Viability - LYMP1-002 - Assay at 40 hr (AID 994); conditions: LYMP1-002 lymphoblastoid cell viability; series mostly up to 92.2 µM; further: nearly all actives have a fitted effect of over 60% in size
Outline: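 Cytotoxicity was read as loss of cellular ATP (CellTiter-Glo luminescence) after 40 hr compound exposure at 37 C of 2500 LYMP1-002 lymphoblastoid cells per well. Concentration-response data were fitted with the standard Hill equation to give AC50.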

[15] = qHTS assay for small molecule antagonists of retinoid X receptor alpha signaling (AID 588546; active means well fitted inhibition curve with a large enough effect in the signal ratio, with a control signal flat, not every such curve was filed as active; the % refers to the signal ratio;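 further: cells stimulated with 9-cis-retinoic acid as agonist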); conditions: HEK293T RXRa-UAS-bla, beta-lactamase ratio, antagonist mode; measured here: W530 green channel, cytotoxicity proxy
Outline: (§1)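 Beta-lactamase reporter inhibition, read as CCF4 fluorescence ratio (ex 405, em 460/530 nm) after 2 h at RT. HEK293T UAS-bla cells, 2500/well, were stimulated with 9-cis-RA at 500 or 100 nM final alongside test compound for 18 h at 37 C.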

[16] = biological target: Retinoic acid receptor RXR-alpha (Homo sapiens) (UniProt P19793); experiment: as above; conditions: HEK293T RXRa-UAS-bla, beta-lactamase ratio, antagonist mode
Sequence of Retinoic acid receptor RXR-alpha (Homo sapiens) (P19793 whole entry, looked up): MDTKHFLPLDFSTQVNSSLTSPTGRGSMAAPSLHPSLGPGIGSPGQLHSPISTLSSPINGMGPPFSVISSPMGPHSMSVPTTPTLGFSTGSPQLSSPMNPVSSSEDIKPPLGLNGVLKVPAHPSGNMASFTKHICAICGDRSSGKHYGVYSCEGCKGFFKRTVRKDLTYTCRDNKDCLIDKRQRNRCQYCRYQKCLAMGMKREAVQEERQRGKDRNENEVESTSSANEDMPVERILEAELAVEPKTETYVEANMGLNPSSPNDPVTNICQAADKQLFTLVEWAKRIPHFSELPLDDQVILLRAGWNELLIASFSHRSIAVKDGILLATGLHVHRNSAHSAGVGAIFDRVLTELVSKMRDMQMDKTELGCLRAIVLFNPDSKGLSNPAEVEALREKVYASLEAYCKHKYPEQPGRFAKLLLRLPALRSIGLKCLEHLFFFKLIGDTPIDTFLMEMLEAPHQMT
Outline: as §1

[17] = qHTS assay for environmental chemicals that activate the Aryl hydrocarbon Receptor (AhR) signaling pathway (AID 651777); conditions: 1A2-DRE human hepatoma cells, luciferase, 24 h; activation: stronger effect = higher value; further: nearly all actives have a fitted effect of over 15% in size
Outline: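 Concentration–response screening used 1,200 1A2-DRE cells per well, 24 hr compound exposure (37 C, 5% CO2), and One-Glo luminescence as the AhR-driven CYP1A2 reporter signal.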

[18] = qHTS assay for cell viability of HEK293 cells (AID 743288); conditions: ATP luminescence (CellTiter-Glo), 18 h; max response: stronger effect = lower value; further: nearly all actives have a fitted effect of over 50% in size
Outline: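 HEK293, 18 h, 37 C, ATP luminescence. Cells at 2,000/well were allowed at least 5 h to settle before dosing; CellTiter-Glo developed 30 min at RT.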

[19] = Cell Viability - LYMP2-020 (AID 986); conditions: series mostly up to 92.2 µM; further: nearly all actives have a fitted effect of over 55% in size
Outline: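 Cytotoxicity in qHTS format: luminescent ATP readout from CellTiter-Glo after 24 h compound exposure at 37 C in complete medium. LYMP2-020 lymphoblastoid cells were seeded at 2500/well; concentration-response data fitted to the Hill equation for AC50.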

[20] = Cell Viability - LYMP2-022 (AID 987); conditions: LYMP2-022 lymphoblastoid cell viability; series mostly up to 92.2 µM; further: nearly all actives have a fitted effect of over 55% in size
Outline: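 Cytotoxicity read as decreased cellular ATP (CellTiter-Glo luminescence, 30 min room temperature) after 24 hours compound exposure of 2500 lymphoblastoid LYMP2-022 cells/well at 37 C. Concentration-response data fitted with standard Hill equation for AC50.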

Compound | Potency [1] | Potency [2] | Potency [3] | Potency [4] | Potency [5] | Potency [6] | Potency [7] | Potency [8] | Potency [9] | Potency [10] | Potency [11] | Potency [12] | Potency [13] | Potency [14] | max response [15] | max response [16] | activation [17] | max response [18] | Potency [19] | Potency [20]
O=[N+]([O-])c1ccc(F)cc1F | > 92 µM (inactive) | > 92 µM (inactive) | inactive | inactive | inactive | inactive | inactive | inactive | inactive | inactive | inactive | inactive | inactive | inactive | -4.17% | 10.7% (inactive) | 0.688% (inactive) | 3.6% (inactive) |  | 
c1ccncc1 | > 92 µM (inactive) | > 92 µM (inactive) | inactive | inactive | inactive | inactive | inactive | inactive | inactive | inactive | inactive | inactive | inactive | inactive |  |  | -1.01% (inactive) | 1.01% (inactive) | inactive | inactive
Oc1ccc2c(c1)OCO2 | > 92 µM (inactive) | > 92 µM (inactive) | inactive | inactive | inactive | inactive | inactive | inactive | inactive | inactive | inactive | inactive | inactive | inactive | 5.56% | 10.9% (inactive) | -0.0594% (inactive) | 7.08% (inactive) | inactive | inactive
COc1ccc(C)cc1N | > 92 µM (inactive) | > 92 µM (inactive) | inactive | inactive | inactive | inactive | inactive | inactive | inactive | inactive | inactive | inactive | inactive | inactive | -0.963% | 10.5% (inactive) | 3.33% (inactive) | -15% (inactive) | inactive | inactive
CCNC(=S)NCC | > 92 µM (inactive) | > 92 µM (inactive) | inactive | inactive | inactive | inactive | inactive | inactive | inactive | inactive | inactive | inactive | inactive | inactive | -3.33% | 14.7% (inactive) | 1.67% (inactive) | -6.53% (inactive) | inactive | inactive
O=[N+]([O-])c1cccc(I)c1 | > 92 µM (inactive) | > 92 µM (inactive) | inactive | inactive | inactive | inactive | inactive | inactive | inactive | inactive | inactive | inactive | inactive | inactive | -5.01% | -4.26% (inactive) | 0.159% (inactive) | -9.2% (inactive) | inactive | inactive
c1cc2c3c(c1)ccc1cccc(c13)C2 | > 92 µM (inactive) | > 92 µM (inactive) | inactive | inactive | inactive | inactive | inactive | inactive | inactive | inactive | inactive | inactive | inactive | inactive | -1.55% | -11.6% (inactive) | -0.581% (inactive) | 3.07% (inactive) | inactive | inactive
C/C(Cl)=C/CCl | > 92 µM (inactive) | > 92 µM (inactive) | inactive | inactive | inactive | inactive | inactive | inactive | inactive | inactive | inactive | inactive | inactive | inactive | -2.04% | 6.91% (inactive) | 0.708% (inactive) | -11.4% (inactive) | inactive | inactive
C1CCCNCC1 | > 92 µM (inactive) | > 92 µM (inactive) | inactive | inactive | inactive | inactive | inactive | inactive | inactive | inactive | inactive | inactive | inactive | inactive | -4.82% | 5.08% (inactive) | 0.178% (inactive) | -3.87% (inactive) | inactive | inactive
CC(=O)OC1CC(C)OC(C)O1 (stereo unspecified) | > 92 µM (inactive) | > 92 µM (inactive) | inactive | inactive | inactive | inactive | inactive | inactive | inactive | inactive | inactive | inactive | inactive | inactive | 1.48% and -10.6% | 6% (inactive) and 5.73% (inactive) | -3.53% (inactive) and 1.99% (inactive) | -1.36% (inactive) and -5.57% (inactive) | inactive | inactive
OCC(CBr)(CBr)CBr | > 92 µM (inactive) | > 92 µM (inactive) | inactive | inactive | inactive | inactive | inactive | inactive | inactive | inactive | inactive | inactive | inactive | inactive | -12.3% | 0.481% (inactive) | 7.86% (inactive) | -19.9% (inactive) | inactive | inactive
Oc1c(Cl)cc(Cl)c(Cl)c1Cl | > 92 µM (inactive) | > 92 µM (inactive) | inactive | inactive | inactive | inactive | inactive | inactive | inactive | inactive | inactive | inactive | inactive | inactive | -1.63% and -16.2% | 4.04% (inactive) and 5.02% (inactive) | -0.427% (inactive) | -22.8% (inactive) and -1.71% (inactive) | inactive | inactive
